Laboratory results reported in PubChem BioAssay AID1347044 (National Center for Advancing Translational Sciences (NCATS), 2019).
The campaign covered roughly 1,400 compounds. About 1,100 (79%) were called active. Roughly 20% stayed inconclusive and do not appear here. Calls come from the whole dose curve. The set was probably picked from earlier hits. The list is a sample of the results.

Biological target: Atrial natriuretic peptide receptor 1 (Homo sapiens) (UniProt P16066)
Assay: Natriuretic polypeptide receptor (hNpr1) antagonism - Confirmation; note: nearly all actives have a fitted effect of over 70% in size
Settings: HEK293 hNpr1 cGMP GloSensor luminescence, ANP-stimulated
Experimental: In order to identify small molecular compounds that inhibit the hNpr1 receptor we developed a high-throughput assay to measure inhibition of the guanylate cyclase activity of the receptor. cGMP production was measured using a circular permutated Firefly luciferase (FLuc) enzyme functionally linked to the cGMP binding domain of human phosphodiesterase 5 (GloSensor technology pGS-40F, (Fan, F. et al. 2008). The cGMP-sensor was expressed in human embryonic kidney 293 (HEK-293) cells and FLuc activity was measured after stimulation with hNrp agonist peptide. hNrp agonists activates the receptor's associated guanylyl cyclase (GC) domain producing cGMP which then binds to the GloSensor resulting in FLuc activation, the enzymatic activity of which can be measured as bioluminescence with addition of luciferin substrate. A cytotoxicity counter-screen using the HEK-hNpr1-cGMP-sensor cells was also performed on the follow-up compounds. F. Fan, B. F. Binkowski, B. L. Butler, P. F. Stecha, M. K. Lewis, K. V. Wood, Novel genetically encoded biosensors using firefly luciferase. ACS Chem Biol 3, 346-351 (2008).
PROTOCOL TABLES (as described by Inglese J, Shamu CE and Guy RK. 2007) SEQUENCE No. (e.g., 1, 2, 3, etc.); PARAMETER (e.g., Cells, Incubation, Reagent, etc.); VALUE and DESCRIPTION. GLOSENSOR PROTOCOL 1. Cells. Seed 1500 HEK293 cGMP-sensor cells expressing hNpr1 per well in 4uL into Greiner 1536-well white/solid bottom high base, tissue culture-treated plates. 2. Incubation. Incubate plated cells at 37C in 5% CO2, 95% RH overnight. 3. Reagent. Add 1uL per well GloSensor reagent from Promega (2% final concentration) or CO2 independent media vehicle control to respective columns of Greiner 1536-well plates. 4. Incubation. Incubate plated cells at room temperature for 2 h, protect from light. 5. Compounds. Library compounds and A-71915 control added at 23 nL per well, transferred by Pin Tool. 6. Incubation. Incubate plated cells for 30 min. at room temperature, protect from light. 7. Detector. GloSensor baseline pre-read luminescence measured using CCD-based camera (Viewlux). 8. Compound. Add 1uL of hNppA peptide to 0.1 nM final concentration to stimulate hNpr1 or CO2 independent media as vehicle control. 9. Incubation. Incubate treated cells at room temperature for 20 min., protect from light. 10. Detector. GloSensor post-hNppA luminescence measured using CCD-based camera (Viewlux). NOTES (numbers refer to Sequence numbers above) 1. HEK293 cells expressing hNpr1 and GIP/pGS-40F grown to 85-95% confluence (48-72 h) in T175 culture flasks (CO2 independent media supplemented with 10% FBS, 1% Pen/Strep antibiotics and 1 ug/mL puromycin). Trypsinize and harvest cells from T175 culture flasks and filter through 40 um cell strainer. Cells counted with Invitrogen Countess (30,000,000 - 50,000,000 cells/flask). Cells diluted to a final concentration of 375 cells/uL in CO2 independent media and a Millipore multidrop used to dispense 1500 cells per well (4uL/well) into 13 1536-well Greiner White/Solid bottom, high base tissue-culture treated (TC) plates and one Aurora 1536-well Black/Clear bottom, low base, TC plate (for visual inspection of cell health throughout the duration of the assay). 2. Cells incubated overnight at ambient temperature, 24 h. at 37C in 95% RH incubator protected from light, covered with metal lid with gas-exchange holes. 3. […]
Potency is the fitted concentration of half-maximal effect.

Sequence of Atrial natriuretic peptide receptor 1 (Homo sapiens) (P16066 whole entry, looked up): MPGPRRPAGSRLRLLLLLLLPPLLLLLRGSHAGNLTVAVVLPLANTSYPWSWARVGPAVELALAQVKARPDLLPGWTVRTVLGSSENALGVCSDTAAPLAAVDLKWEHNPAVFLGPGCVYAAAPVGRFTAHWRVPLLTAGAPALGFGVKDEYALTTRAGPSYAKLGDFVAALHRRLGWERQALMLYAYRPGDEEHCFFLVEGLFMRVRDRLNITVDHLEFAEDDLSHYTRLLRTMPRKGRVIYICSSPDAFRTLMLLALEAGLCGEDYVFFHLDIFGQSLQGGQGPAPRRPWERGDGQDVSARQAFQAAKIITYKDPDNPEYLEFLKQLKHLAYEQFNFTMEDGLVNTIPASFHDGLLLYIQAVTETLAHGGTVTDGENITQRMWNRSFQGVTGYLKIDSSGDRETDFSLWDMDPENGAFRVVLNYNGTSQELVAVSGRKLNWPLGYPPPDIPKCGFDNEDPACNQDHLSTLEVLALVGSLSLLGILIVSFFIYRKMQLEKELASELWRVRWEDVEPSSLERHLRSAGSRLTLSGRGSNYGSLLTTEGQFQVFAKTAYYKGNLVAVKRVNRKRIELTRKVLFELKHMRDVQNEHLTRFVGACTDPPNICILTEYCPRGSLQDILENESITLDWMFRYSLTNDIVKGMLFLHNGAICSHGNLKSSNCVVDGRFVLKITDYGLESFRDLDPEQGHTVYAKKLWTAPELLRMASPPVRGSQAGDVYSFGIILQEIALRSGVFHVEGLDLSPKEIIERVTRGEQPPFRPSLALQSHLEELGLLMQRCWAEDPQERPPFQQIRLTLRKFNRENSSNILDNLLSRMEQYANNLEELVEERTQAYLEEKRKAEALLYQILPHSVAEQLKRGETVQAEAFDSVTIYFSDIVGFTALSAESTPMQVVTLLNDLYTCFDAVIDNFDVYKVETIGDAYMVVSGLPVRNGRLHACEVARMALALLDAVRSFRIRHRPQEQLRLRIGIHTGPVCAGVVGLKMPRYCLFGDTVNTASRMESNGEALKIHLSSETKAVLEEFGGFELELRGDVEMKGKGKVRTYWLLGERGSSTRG

**Q.** Which Potency does the source give for `COc1cc2c(cc1Oc1cccc(N(C)C)c1)NC(=O)C21CCN(Cc2ccccn2)CC1` here?
**A.** Its Potency is 21.7 µM (active).

**Q.** `CCC(CC)c1cc([C@H]2CN3CC[C@H]2C[C@@H]3CNC(=O)NCc2ccccc2)nc(-c2ccncc2)n1` was tested. Which Potency did it give?
**A.** Its Potency is 19.3 µM (active).

**Q.** `COc1cc2c(cc1Oc1cccc(N(C)C)c1)NC(=O)C21CCN(CCC(C)C)CC1` was tested. Which Potency did it give?
**A.** Its Potency is 35.3 µM (active).

**Q.** How did the Potency turn out when `COc1cc2c(cc1OCc1ccncc1)NC(=O)C21CCN(c2ncc(F)cn2)CC1` was run?
**A.** Its Potency is 39.6 µM (active).

**Q.** For `COc1cc2c(cc1Oc1cccc(N(C)C)c1)NC(=O)C21CCN(c2cnccn2)CC1`, which Potency is on record?
**A.** Its Potency is 21.7 µM (active).
